According to the supplement of paper PMC12494721:
Structures can show the parent of a compound that is named as a salt.

Experiments:
Conditions in all cases: incubation time: 27 h, anaerobic, 37 °C;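 for the amine columns active = adjusted P below 0.05 in both replicates with a change the same way and a mean fold change under 0.8 or over 1.25; inactive = the rest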
[1] = system: Clostridium sporogenes DSM 1664; assay: growth (OD595) fold change vs plate DMSO controls (fold change (ratio)); higher = more growth
Outline: (§1)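 Shaken 96-well cultures in mGAM, grown anaerobically for 27 h at 37 °C, were read at 595 nm. OD came from blank-subtracted readings, corrected for background with 20 µM compound solutions in water and scaled by a calibration factor of 5. Growth is the fold change versus the plate's median DMSO control. Values average 2 biological replicates, and any fold change above 1.5 is NA.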

Escherichia coli IAI1 [2] = assay: as above
Outline: as §1

[3] = system: Klebsiella aerogenes DSM 30053; assay: as above
Outline: as §1

[4] = system: Ruminococcus gnavus DSM 108212; assay: as above
Outline: as §1

[5] = system: Klebsiella aerogenes DSM 30053; assay: fold change of Histamine concentration vs plate DMSO controls (fold change (ratio)); higher = more amine produced, active = hit call of the paper (significant change in both replicates, either direction)
Outline: (§2)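 In 80 µL wells, cultures of four gut bacterial strains in mGAM started at OD 0.1 before a 1:1 dilution and grew anaerobically at 37 °C for 27 h. Compounds were added to 20 µM final, except sweeteners at 50 µM final. After extraction of whole cultures with cold acetonitrile/methanol plus 0.1% formic acid and centrifugation, amines were measured by LC–triple-quadrupole MS in dynamic MRM mode against external calibration curves, with within-batch drift correction. Values give fold change over DMSO controls on the same plate, averaged across 2 biological replicates.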

[6] = system: Clostridium sporogenes DSM 1664; assay: fold change of Tryptamine concentration vs plate DMSO controls (fold change (ratio)); higher = more amine produced, active = hit call of the paper (significant change in both replicates, either direction)
Outline: as §2

[7] = system: Ruminococcus gnavus DSM 108212; assay: as above
Outline: as §2

Escherichia coli IAI1 [8] = assay: fold change of Putrescine concentration vs plate DMSO controls (fold change (ratio)); higher = more amine produced, active = hit call of the paper (significant change in both replicates, either direction)
Outline: as §2

[9] = system: Klebsiella aerogenes DSM 30053; assay: as above
Outline: as §2

Escherichia coli IAI1 [10] = assay: fold change of Cadaverine concentration vs plate DMSO controls (fold change (ratio)); higher = more amine produced, active = hit call of the paper (significant change in both replicates, either direction)
Outline: as §2

[11] = system: Klebsiella aerogenes DSM 30053; assay: as above
Outline: as §2

[12] = system: Ruminococcus gnavus DSM 108212; assay: fold change of 2-Phenylethylamine concentration vs plate DMSO controls (fold change (ratio)); higher = more amine produced, active = hit call of the paper (significant change in both replicates, either direction)
Outline: as §2

| Structure (SMILES) | growth [1] | growth (Escherichia coli IAI1 [2]) | growth [3] | growth [4] | fold change of Histamine concentration [5] | fold change of Tryptamine concentration [6] | fold change of Tryptamine concentration [7] | fold change of Putrescine concentration (Escherichia coli IAI1 [8]) | fold change of Putrescine concentration [9] | fold change of Cadaverine concentration (Escherichia coli IAI1 [10]) | fold change of Cadaverine concentration [11] | fold change of 2-Phenylethylamine concentration [12] |
| --- | --- | --- | --- | --- | --- | --- | --- | --- | --- | --- | --- | --- |
| CO/N=C(\C(=O)N[C@@H]1C(=O)N2C(C(=O)O)=C(COC(N)=O)CS[C@H]12)c1ccco1 [Cefuroxime sodium salt] (20 µM) | 0 | 0.0568 | 0.796 | 0.229 | 1.1 (inactive) | 0.031 (active) | 0.0602 (active) | 0.84 (inactive) | 1.03 (inactive) | 1.98 (active) | 1.07 (inactive) | 0.0618 (active) |
| CC[N+](CC)(CC(=O)Nc1c(C)cccc1C)Cc1ccccc1 [Denatonium benzoate] (20 µM) | 0.911 | 1.2 | 1.02 | 1.02 | 0.934 (inactive) | 0.999 (inactive) | 0.99 (inactive) | 1 (inactive) | 0.995 (inactive) | 0.91 (inactive) | 1 (inactive) | 0.945 (inactive) |
| CCOC(=O)O[C@]1(C(=O)COC(=O)CC)CC[C@H]2[C@@H]3CCC4=CC(=O)C=C[C@]4(C)[C@H]3[C@@H](O)C[C@@]21C [Prednicarbate] (20 µM) | 1.04 | 1.09 | 1.01 | 0.865 | 1.02 (inactive) | 0.97 (inactive) | 1.2 (inactive) | 0.941 (inactive) | 1.03 (inactive) | 1.01 (inactive) | 1.12 (inactive) | 1.41 (inactive) |
| NS(=O)(=O)c1cc2c(cc1Cl)NC(Cc1ccccc1)NS2(=O)=O (centres undefined) [Benzylhydrochlorothiazide] (20 µM) | 1.04 | 1.05 | 0.986 | 0.982 | 0.96 (inactive) | 1.05 (inactive) | 1.06 (inactive) | 1.06 (inactive) | 0.971 (inactive) | 0.887 (inactive) | 1.01 (inactive) | 1.07 (inactive) |
| Cc1c(Cl)cccc1Nc1ncccc1C(=O)O [Clonixin lysinate] (20 µM) | 1.13 | 1.07 | 1.02 | 1.43 | 1.01 (inactive) | 0.959 (inactive) | 1.01 (inactive) | 1.1 (inactive) | 1.03 (inactive) | 0.96 (inactive) | 1.04 (inactive) | 1.01 (inactive) |
| O=C(Nc1ccc([N+](=O)[O-])cc1Cl)c1cc(Cl)ccc1O [Niclosamide] (20 µM) | 0.924 | 1.12 | 1.1 | 0.78 | 0.97 (inactive) | 1.02 (inactive) | 0.887 (inactive) | 1.22 (inactive) | 1.03 (inactive) | 1.31 (active) | 0.992 (inactive) | 0.934 (inactive) |
| O=C(Cn1c(=O)sc2ccc(Cl)cc21)N1CCN(CCO)CC1 [Tiaramide Hydrochloride] (20 µM) | 0.912 | 1 | 1 | 0.982 | 1.01 (inactive) | 1.08 (inactive) | 1.07 (inactive) | 0.959 (inactive) | 0.993 (inactive) | 0.963 (inactive) | 0.991 (inactive) | 1.13 (inactive) |
| CCOC(=O)OC(C)OC(=O)[C@@H]1N2C(=O)[C@@H](NC(=O)[C@H](N)c3ccccc3)[C@H]2SC1(C)C (some centres undefined) [Bacampicillin hydrochloride] (20 µM) | 0 | 1.16 | 1.46 | 0.0946 | 1.02 (inactive) | 0.0203 (active) | 0.0343 (active) | 0.928 (inactive) | 1.07 (inactive) | 1.6 (active) | 1.05 (inactive) | 0.0374 (active) |
| CC[C@H](c1ccc(O)cc1)[C@@H](CC)c1ccc(O)cc1 [Hexestrol] (20 µM) | 0.933 | 1.03 | 0.999 | 0.869 | 1.06 (inactive) | 0.609 (active) | 0.789 (active) | 1.05 (inactive) | 1.01 (inactive) | 1.06 (inactive) | 0.989 (inactive) | 0.749 (inactive) |
| CCCCC[C@H](O)/C=C/[C@H]1[C@H](O)CC(=O)[C@@H]1CCCCCCC(=O)O [Alprostadil] (20 µM) | 1.02 | 0.977 | 1.01 | 1.01 | 1.08 (inactive) | 0.957 (inactive) | 0.987 (inactive) | 1.05 (inactive) | 1.01 (inactive) | 1.01 (inactive) | 0.997 (inactive) | 0.985 (inactive) |
| CCC[C@H](N[C@@H](C)C(=O)N1[C@H](C(=O)O)C[C@@H]2CCCC[C@@H]21)C(=O)OCC [Perindopril] (20 µM) | 0.997 | 1 | 1.05 | 1.21 | 0.997 (inactive) | 0.965 (inactive) | 1.02 (inactive) | 0.914 (inactive) | 1.03 (inactive) | 0.993 (inactive) | 1.01 (inactive) | 0.995 (inactive) |
| c1ccc2cc3c(ccc4ccccc43)cc2c1 [Benz[a]anthracene] (20 µM) | 1.13 | 0.981 | 1.02 | 0.97 | 1.07 (inactive) | 1.17 (inactive) | 1.12 (inactive) | 1.02 (inactive) | 0.901 (inactive) | 0.963 (inactive) | 1.17 (inactive) | 1.3 (inactive) |
| COc1ccc2c3c1O[C@H]1C[C@@H](O)C=C[C@@]31CCN(C)C2 [Galanthamine hydrobromide] (20 µM) | 0.93 | 1.06 | 1.04 | 0.846 | 1.01 (inactive) | 1.01 (inactive) | 1.01 (inactive) | 1.03 (inactive) | 1 (inactive) | 0.979 (inactive) | 0.999 (inactive) | 1 (inactive) |
| C[C@@H]1[C@H](O)[C@@H](C)/C=C/C=C/C=C/C=C/C=C/C=C/C=C/[C@H](O[C@@H]2O[C@H](C)[C@@H](O)[C@H](N)[C@@H]2O)C[C@@H]2O[C@](O)(C[C@@H](O)C[C@@H](O)[C@H](O)CC[C@@H](O)C[C@@H](O)CC(=O)O[C@H]1C)C[C@H](O)[C@H]2C(=O)O [Amphotericin B] (20 µM) | 0.881 | 1.01 | 0.982 | 0.469 | 1.01 (inactive) | 0.985 (inactive) | 1.09 (inactive) | 1.23 (inactive) | 0.957 (inactive) | 1.09 (inactive) | 1.14 (inactive) | 1.25 (inactive) |
| CC(=O)Nc1c(I)c(C(=O)N[C@H]2C(O)O[C@H](CO)[C@@H](O)[C@@H]2O)c(I)c(N(C)C(C)=O)c1I (some centres undefined) [Metrizamide] (20 µM) | 1.03 | 1.22 | 1.04 | 0.799 | 0.994 (inactive) | 1.05 (inactive) | 1.06 (inactive) | 1.22 (inactive) | 0.994 (inactive) | 0.971 (inactive) | 1 (inactive) | 1.08 (inactive) |
| NC(=O)c1cn(Cc2c(F)cccc2F)nn1 [Rufinamide] (20 µM) | 0.904 | 0.974 | 1.01 | 0.922 | 0.998 (inactive) | 0.969 (inactive) | 1.02 (inactive) | 0.999 (inactive) | 0.995 (inactive) | 0.98 (inactive) | 0.985 (inactive) | 1.02 (inactive) |
| COc1cc(C(=O)NC2CCCNC2)cc(OC)c1OC (centres undefined) [Troxipide] (20 µM) | 0.822 | 1.02 | 0.99 | 0.845 | 0.989 (inactive) | 1.03 (inactive) | 1.06 (inactive) | 0.965 (inactive) | 0.983 (inactive) | 0.978 (inactive) | 0.996 (inactive) | 1.02 (inactive) |
| COc1ccc(C(=O)NCc2ccc(OCCN(C)C)cc2)cc1OC [Itopride] (20 µM) | 1.15 | 1.1 | 1.08 | 1.2 | 0.925 (inactive) | 1.05 (inactive) | 1.04 (inactive) | 1.09 (inactive) | 0.98 (inactive) | 0.942 (inactive) | 1.06 (inactive) | 1.04 (inactive) |
| COC(=O)Nc1nc2cc(C(=O)c3ccccc3)ccc2[nH]1 [Mebendazole] (20 µM) | 1.04 | 1 | 1.11 | 0.629 | 0.962 (inactive) | 0.982 (inactive) | 1.01 (inactive) | 1.03 (inactive) | 0.987 (inactive) | 0.998 (inactive) | 1 (inactive) | 1.03 (inactive) |
| CN(Cc1ccc(C(C)(C)C)cc1)Cc1cccc2ccccc12 [Butenafine hydrochloride] (20 µM) | 1.12 | 1.04 | 0.979 | 0.838 | 1.11 (inactive) | 0.918 (inactive) | 0.96 (inactive) | 1.05 (inactive) | 1.01 (inactive) | 1.02 (inactive) | 0.992 (inactive) | 1.03 (inactive) |
| c1ccc2cc3ccccc3cc2c1 [Anthracene] (20 µM) | 1.03 | 1.04 | 0.993 | 0.985 | 1.03 (inactive) | 1.03 (inactive) | 1.02 (inactive) | 1.01 (inactive) | 0.986 (inactive) | 0.976 (inactive) | 1.02 (inactive) | 0.963 (inactive) |
| CN(C)C(=N)NC(=N)N [Metformin hydrochloride] (20 µM) | 0.988 | 1.02 | 0.989 | 1.26 | 0.96 (inactive) | 1 (inactive) | 1.06 (inactive) | 1.03 (inactive) | 0.96 (inactive) | 0.962 (inactive) | 1.02 (inactive) | 1.08 (inactive) |
